# Hit rate of the full screen: of about 48,000 compounds, about 13,000 (27%) showed an effect of 50% or more. The list shows a part of the results.
# Test system: Wolbachia pipientis
# Assay: Anti-Wolbachia Cell-Based Screen
# Assay type: functional
# Set-up: scale not given: in the data most compounds retested in dose-response had high values
# Conditions: 5 µM
row,SMILES,Percent Effect [%]
1,CCc1nnc(CN(CC)C(=O)C(C)n2ccnc2C(C)C)o1 (stereo not given),83.87
2,Cc1cc(F)ccc1-c1ccccc1CC1CNCCNC1=O.Cl (stereo not given),140
3,O=C(Nc1cccnc1-n1cncn1)N(C1CCCC1)C1CC1,-11.98
4,CCCSc1ncc(CN2CCN(C)C(=O)C2C)cn1 (stereo not given),3.746
5,COc1nc2ccccc2cc1CN1CCCC(CNC(C)=O)C1 (stereo not given),6.31
6,CCc1nc(C)c(CN2CCN(c3ncnc4scc(C)c34)CC2)[nH]1,-4.164
7,COc1cc(S(=O)(=O)Nc2cn[nH]c2)ccc1Br,20.8
8,CC(CCc1ccc(O)cc1)NC1CCN(C(=O)C(C)C)CC1 (stereo not given),2.314
9,CC(C(=O)NCC1CCCCC1)S(=O)(=O)Cc1csc(-c2cccs2)n1 (stereo not given),-22.28
10,COCCn1ccnc1C1CCCN(C(=O)c2ccccc2C#N)C1 (stereo not given),-8.592
11,CN(Cc1nnc(C2CC2)o1)CC1CCCN1c1cccnn1 (stereo not given),15.59
12,Cc1nc(N(C)C)nc2c1COCC21CCN(C(=O)NC(C)C)C1 (stereo not given),14.65
13,O=C1CC(NS(=O)(=O)c2ccc(Cl)cc2)CN1 (stereo not given),124.5
14,CN(C)C(=O)c1ccc(CNC(=O)NCCN(C)C2CCCC2)cc1,0.2327
15,COCC(NC(=O)c1cc(NC(C)=O)ccc1Cl)c1ccnn1C (stereo not given),-14.74
16,Cc1occc1C(=O)N1CCCS1(=O)=O,102.9
17,O=c1nc(SCc2cccnc2)c2c(n1CCO)CCCC2,8.765
18,Cc1cnc(C(=O)Nc2cc(F)ccc2OCC2CCCO2)cn1 (stereo not given),-2.263
19,CCCN1CCCN(c2ccc(-n3ccc(C)n3)nn2)CC1,-2.54
20,N#Cc1ccccc1CN1CCCC(c2nccn2CC2CCC2)C1 (stereo not given),17.05
21,CC(C)NC(=O)NC(=O)C(C)N1CCN(C2CCN(C(C)C)CC2)CC1 (stereo not given),-25.53
22,Cc1nc(C)n(CC2CN(c3ncccc3C#N)CCO2)n1 (stereo not given),109.9
23,CC(C)NC(=O)NCCCOC1CCOCC1,-1.893
24,Cn1cc(C(=O)N[C@H]2CN(S(C)(=O)=O)[C@@H]3CCCO[C@H]23)cn1,0.3212
25,Cc1nc(C)n(C2CCCN(C(=O)CCOCC(C)C)C2)n1 (stereo not given),96.93

row,SMILES,Percent Effect [%]
1,O=C1C(Sc2nc(=O)ccn2C2CC2)CCN1c1ccccc1F (stereo not given),-10.52
2,CC(C)N(C)Cc1cc(=O)n2c(n1)CN(C(=O)c1ccc[nH]1)CCC2,99.67
3,CC(=O)N1CCCN(C(=O)NCCNc2cnccn2)CC1,106.7
4,Cc1cc(C(=O)NC(C)C(=O)Nc2cc(F)ccc2C)nc(C)n1 (stereo not given),-4.486
5,Cn1cc(CN2CCCN(C(=O)c3cc(Cl)cn3C)CC2)cn1,-17.2
6,CCOc1ccc(CN(C)C(=O)c2nc(N3CCCC3)ncc2Cl)cc1,16.2
7,CNc1nc(C(=O)N2CCC3(CCCN(CC4CC4)C3=O)C2)cs1 (stereo not given),-46.01
8,c1ccc(NCc2ccsc2)c(Cn2cncn2)c1,3.372
9,COc1ccnc(N2CCN(Cc3ncc(C(C)(C)C)o3)CC2)n1,7.68
10,CN(C)[C@@H]1CO[C@H](CNC(=O)c2ccccc2)[C@H]1O,9.178
11,CNC(=O)c1ccc(=O)n(Cc2csc(C(C)(C)C)n2)c1,14.6
12,Cc1cc(N2CCC3(CCCN(CCO)C3=O)C2)nc(C)c1C#N (stereo not given),111
13,Cc1cccc(CN2C(=O)CCC23CCN(Cc2nccn2C)CC3)n1,88.13
14,CC(=O)N1CCC(c2nn(C)c3nccnc23)C1 (stereo not given),104.2
15,CN(Cc1ccsc1)C(=O)c1n[nH]c(N)c1-c1ccccc1,96.05
16,CC(c1ccccn1)N(C)Cc1ccc(CCC(C)(C)O)cc1 (stereo not given),6.636
17,Cn1ccnc1NC[C@@H]1CCC[C@@H]2CN(CC3CC3)C[C@@H]21.O=C(O)C(F)(F)F,12.38
18,O=C1CC(C(=O)Nc2nnc(-c3cccs3)[nH]2)c2ccccc2N1 (stereo not given),-3.979
19,CNS(=O)(=O)c1cccc(CNC(=O)c2cnn(C)c2C)c1,-2.681
20,COc1cc(OC)c(-c2nc3c([nH]2)c(C2CC2)nn3C)cc1OC,11.95
21,CS(=O)(=O)NCC1CCCN(Cc2ccc(F)c3cccnc23)C1 (stereo not given),-1.722
22,CCOc1ccccc1-c1cc2c(cc1C(N)=O)OCO2,-7.69
23,C=C(C)COc1cccc(C(=O)N2CCC3(CC2)CN(C)CCN3C)c1,-0.7727
24,CC(C)c1cc(C(=O)N2CCCN(Cc3ccccc3)CC2)n[nH]1,-13.62
25,COC(=O)C(NC(=O)C(C)C)c1cc(F)ccc1F (stereo not given),-7.207

row,SMILES,Percent Effect [%]
1,COc1ccc(C)cc1C(C(=O)O)N1CCN(Cc2ccccn2)CC1 (stereo not given),-8.065
2,CCc1cc(C(=O)N2CCC3(CCCN(CC4CC4)C3=O)C2)cs1 (stereo not given),55.55
3,Cc1cnn(CC2CCCCN2C(=O)c2cccnc2N(C)C)c1 (stereo not given),94.82
4,N#CCSCCCN1CCN(C(=O)C2CCCC2)CC1,-2.265
5,CN(C(=O)CN1CCC(c2cc3ccccc3[nH]2)CC1)C1CC1,-16.32
6,CCS(=O)(=O)c1ccccc1N1CCC(NC(C)=O)CC1,-10.39
7,Cc1cc(N2CCC(Cc3cnccn3)C2)ncn1 (stereo not given),100.8
8,O=C1N(Cc2cccc(F)c2F)CCCC1(O)CNC1CCCC1 (stereo not given),4.204
9,O=C(Nc1cc(F)ccc1OCC1CCCO1)c1ccc(O)nc1 (stereo not given),10.58
10,COC(=O)c1cccc(C(=O)N2CCN(c3cccc(C)c3C)CC2)n1,-16.02
11,c1csc(-c2nc(CN3CCCC3Cn3cncn3)co2)c1 (stereo not given),2.244
12,CN1CCN(C(=O)[C@H]2CC[C@@H]3[C@@H](CCN3Cc3ccsc3)O2)CC1.O=C(O)C(F)(F)F.O=C(O)C(F)(F)F,-13.28
13,CN(C)S(=O)(=O)NC(=O)CC(c1ccccc1)C(F)(F)F (stereo not given),-3.128
14,CC(C)c1nc(C2CCCN(C(=O)c3ccc4c(c3)OCO4)C2)no1 (stereo not given),127.5
15,CC(C)CCN1Cc2c(C(=O)N3CCCC3)nn(C)c2C1.O=C(O)C(F)(F)F,4.332
16,Cc1noc(C)c1CNC(=O)N(C1CC1)C(C)c1ccco1 (stereo not given),-2.539
17,CC(C)=CCN1CCOC(Cn2cccn2)C1 (stereo not given),136
18,Cn1ccnc1-c1noc(NCc2ccc(Cl)cc2)n1,9.491
19,C[C@@H]1CN(C(=O)CCN2CCOCC2)CC[C@]1(C)O,-11.44
20,FC(F)(F)c1ccc2[nH]c([C@H]3CCNC3)nc2c1,-0.9457
21,O=C(O)C(F)(F)F.O=C1NCC[C@]12CN(CC1CCOCC1)C[C@H]2c1ccccc1,108.1
22,Cc1cc(CCCC(=O)NC2CCN(C)C2=O)c(C)s1 (stereo not given),-2.482
23,C[S+]([O-])c1nncn1CC(=O)c1ccc(Cl)c(Cl)c1 (stereo not given),17.05
24,Cn1nnc2c1CCN(C(C(=O)N1CCCCC1)c1ccccc1)C2 (stereo not given),4.107
25,O=C(CCN1CCCCCC1c1ccco1)N1CCOCC1 (stereo not given),1.206

row,SMILES,Percent Effect [%]
1,CS(=O)(=O)N1C[C@@H](NC(=O)c2ccno2)[C@@H]2OCCC[C@@H]21,112.1
2,Cc1ccc(NC(=O)N2CCCC2)c(OCC2CCCO2)c1 (stereo not given),97.39
3,CCc1cc(C(=O)N2CCC(C3CCN(c4ncccn4)CC3)C2)on1 (stereo not given),-2.788
4,O=c1nc(SCc2ccncc2)c2c(n1CCO)CCC2,3.515
5,Cc1c(NCc2ccccc2C#N)cccc1S(=O)(=O)NC1CC1,7.829
6,Cn1cc(C(=O)N[C@H]2CN(Cc3nccs3)[C@@H]3CCCO[C@H]23)cn1.O=C(O)C(F)(F)F,-3.983
7,CC(C)Oc1cccc(C(=O)C2CCCN(C(=O)c3ccoc3)C2)c1 (stereo not given),9.263
8,CCn1ncc2c1C(COC)N(C(=O)CCc1ccccc1)CC2.O=C(O)C(F)(F)F (stereo not given),87.3
9,Cc1noc(C)c1-c1cccc(C2CCN(CC(=O)N(C)C)CC2)n1,159.5
10,COCCC(=O)N1Cc2nc3c(C)c(-c4cccs4)nn3c(O)c2C1,108.4
11,CC1CS(=O)(=O)CCN1Cc1ccccc1N(C)C (stereo not given),-2.207
12,O=C(C[S+]([O-])Cc1c(Cl)cccc1Cl)N1CCc2sccc2C1 (stereo not given),-11.53
13,CN(Cc1ccc(N(C)C)cc1)C(=O)NCc1nnc2n1CCC2,115.6
14,CCCS(=O)(=O)N1Cc2nccn2CC(Cn2cccn2)C1 (stereo not given),-3.213
15,Cc1cnc(C)c(-c2cccc(-c3ccn(CCN4CCCC4)n3)c2)n1,7.439
16,Cl.O=C(c1cccc(F)c1)N1CCCC1c1ncc2c(n1)CCNC2 (stereo not given),105.4
17,CNc1nc(CS(=O)(=O)c2ccccc2)cs1,7.424
18,NC(=O)CCN(CC(=O)NCc1ccccn1)c1ccc(F)cc1,119
19,COc1ccccc1-c1cc(NC(=O)CC2CCS(=O)(=O)C2)[nH]n1 (stereo not given),2.425
20,COCCN1CC[C@@H]2OC[C@H](C(=O)N(C)Cc3ccccn3)C[C@@H]2C1,115.4
21,CCC(CC)(CNC(=O)OC(C)(C)C)NC(=O)c1cnccn1,8.305
22,O=C(NCCn1ccnc1C1CCOC1)c1cccnc1 (stereo not given),-7.177
23,CC(C)c1ocnc1C(=O)N1CCCC(c2ccn[nH]2)C1 (stereo not given),-7.734
24,CC(C)C(C(=O)N1CCC(N(C)c2cccnn2)CC1)n1cncn1 (stereo not given),6.546
25,CCn1cnnc1C1CCN(C(=O)c2cccc(C)c2C)CC1,94.12

# — ChEMBL document CHEMBL3988442, “University of Dundee, Small-Polar-MMV Screening Library” (2021)
